Screens deposited in PubChem BioAssay by National Center for Advancing Translational Sciences (NCATS).
HepG2 tox – HepG2 cytotoxicity, counter-screen for TGF-b inhibitors; HepG2 CAGA-GFP viability, ATP luminescence, 18 h; Potency, µM (series often up to 46.1 µM), usual class: cytotoxic; 410,000 tested, 0.76% active; AID 588856
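HepG2 CAGA-GFP cells (1000/well, DMEM with 1% FBS) received compound, then TGF-beta at 500 pg/mL final, and were incubated 18 hours at 37 degrees C. Viability was read by CellTiter-Glo luminescence. Media-only wells were set as complete cell-killing and DMSO as no toxicity.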
TGFb inhibitor – TGF-b pathway inhibition. 410,000 tested, 1.2% active. Potency, µM (series often up to 46.1 µM), most hits filed as inhibitors. HepG2 CAGA-GFP TGF-b/SMAD3 reporter, GFP fluorescence, 18 h; TGF-beta stimulated, 500 pg/mL final; further: nearly all actives have a fitted effect of over 65% in size
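Using HEPG2 CAGA-GFP reporter cells at 1000 cells/well, we pinned test compounds, stimulated with recombinant TGF-beta (500 pg/mL final) and measured total well GFP after 18 h.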
ATXN2 expr inh – ATXN2 expression inhibition | HEK-293 ATXN2-luciferase reporter, luminescence, 24 h | Potency, µM (titrated, usually from 57 µM), usual class: inhibitors | 360,000 tested, 0.72% active | AID 1745845; further: nearly all actives have a fitted effect of over 55% in size
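qHTS (up to 57 uM final) was run with 24 h compound exposure of reporter cells at 37 °C. Each well was multiplexed: SteadyGlo luminescence measured ATXN2-luciferase expression after a fluorogenic Gly-Phe-AFC viability readout (25 uM final).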
ATXN viability – cell viability loss in ATXN counter-screen; S2 cells (HEK-293 line with an ATXN2-luciferase reporter) viability, CellTiter-Fluor protease fluorescence, 24 h; Potency, µM (highest dose often 56.7 µM), usual class: cytotoxic; 400,000 tested, 0.49% active; further: nearly all actives have a fitted effect of over 40% in size
ALOX12 inh – inhibitors of human 12S-lipoxygenase ALOX12; Potency, µM (series often up to 108 µM), hits mostly inhibitors; P18054; 580,000 tested, 1.1% active; purified 12hLO, xylenol orange hydroperoxide absorbance
Target sequence (P18054 whole entry, looked up): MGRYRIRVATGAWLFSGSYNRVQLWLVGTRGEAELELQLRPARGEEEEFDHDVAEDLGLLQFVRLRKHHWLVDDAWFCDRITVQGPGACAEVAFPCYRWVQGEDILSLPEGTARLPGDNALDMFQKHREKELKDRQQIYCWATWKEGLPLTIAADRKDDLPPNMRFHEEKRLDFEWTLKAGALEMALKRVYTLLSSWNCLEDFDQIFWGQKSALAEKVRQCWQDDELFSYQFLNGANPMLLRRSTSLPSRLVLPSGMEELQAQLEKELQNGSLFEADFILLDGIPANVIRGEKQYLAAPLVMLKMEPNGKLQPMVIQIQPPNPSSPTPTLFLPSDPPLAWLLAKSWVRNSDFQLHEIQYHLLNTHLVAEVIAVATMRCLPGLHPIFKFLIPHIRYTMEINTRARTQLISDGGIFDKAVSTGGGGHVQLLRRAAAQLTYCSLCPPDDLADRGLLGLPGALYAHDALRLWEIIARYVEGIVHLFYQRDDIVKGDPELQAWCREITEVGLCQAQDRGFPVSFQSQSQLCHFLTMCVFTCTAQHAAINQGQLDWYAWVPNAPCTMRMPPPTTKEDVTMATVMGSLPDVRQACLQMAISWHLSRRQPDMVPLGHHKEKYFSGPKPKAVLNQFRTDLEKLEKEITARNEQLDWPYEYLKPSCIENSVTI
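Purified human 12hLO at 150 nM in 25 mM Hepes, 0.01% Triton X-100, pH 7.0, preincubated 15 min at room temperature with compound. Reaction started with 40 uM arachidonic acid, 30 min at room temperature. Hydroperoxide measured by Fe-xylenol orange, 573/405 nm absorbance ratio.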
Hits are given with their value; – = inactive; ? = inconclusive; · = no result given; ! = not active in a repeat; [ ] = dose if it differs, or a comment. An excerpt weighted towards active compounds, which were near 2.7% of everything screened. The call rests on the fitted dose curve; in most records, active means well fitted curve in the direction sought with a large enough effect; inconclusive means small, poorly fitted or top-dose-only effect, or another doubt; inactive means no such curve, though single readings can be large; an effect the other way counts as inactive or inconclusive.

SMILES	HepG2 tox	TGFb inhibitor	ATXN2 expr inh	ATXN viability	ALOX12 inh
CN=C1S/C(=C\c2cn(CC(=O)OC)c3ccccc23)C(=O)N1C	–	–	·	–	–
C/C(=N/NC(=O)CN(c1ccccc1)S(=O)(=O)c1ccccc1)c1ccccc1O	5.6µM	7.1µM	·	?	–
Cc1ccc(-n2nc3c(=O)n(CC(=O)NCCc4ccco4)nc(C)c3c2C)cc1	–	22.4µM	–	–	–
COc1cc2nc(Nc3ccc(C)c(Cl)c3)nc(N)c2cc1OC	–	?	?	?	20µM
COc1ccc(C(=O)NC(=S)Nc2ccc(CN3CCOCC3)cc2)cc1Br	–	11.2µM	·	?	?
COC[C@@H]1CN(S(=O)(=O)c2ccc(C)cc2)C[C@H]1c1nc(C)no1	·	·	·	·	–
O=C(CCNC(=O)Cn1cnc2ccccc2c1=O)NCC1CCCO1 (stereo not given)	–	–	–	·	–
CC(NC(=S)NCCc1ccccc1)c1ccc(C(C)(C)C)cc1 (stereo not given)	·	·	·	·	39.8µM
Oc1c(Br)cc(Br)c2cccnc12	–	?	22.4µM!	?	?
O=C(C=Cc1ccccc1F)c1ccccc1	–	11µM	?	·	–
CSc1nnc(N2C(=O)C(O)=C(C(=O)c3ccco3)C2c2cccc(Cl)c2)s1 (stereo not given)	–	–	·	–	40µM
CN1CCN(C2=C(Cl)C(=O)C(c3cnc(N4CCCCC4)s3)=C(Cl)C2=O)CC1	–	?	?	25µM	·
CC(Cn1ccc2ccccc21)NC1CCN(c2ccc(C(=O)N(C)C)cc2)CC1 (stereo not given)	·	·	·	·	–
CC(/C=C1\SC(=S)N(CCCC(=O)Nc2ccc(C(=O)O)cc2)C1=O)=C\c1ccccc1	–	–	–	?	44.7µM
COC(=O)c1ccc2nc(-c3ccc(F)cc3)c(Cc3ccsc3)n2c1	–	?	–	–	7.1µM
CCCNC(=S)NCCN1CCCCC1	–	–	–	–	0.63µM
O=C(CC1Sc2ccc(C(F)(F)F)cc2NC1=O)NOC1CCCCO1 (stereo not given)	·	·	·	·	–
COc1ccc(Cl)cc1NC(=O)COC(=O)CCS(=O)(=O)c1ccc(C)c(C)c1	·	·	·	·	–
O=C(/C=C/c1ccc2oc3ccccc3c2c1)c1ccccc1	·	·	·	·	–
Cc1ccc2c(n1)N(C)[C@H](CO)CCN(C1Cc3ccccc3C1)C2	·	·	·	·	–
COc1ccc(S[C@]2(c3nc(C)no3)CC(=O)N(c3ccc(OC)cc3)[C@@H]2c2ccc(OC)cc2)cc1	·	·	·	·	14.1µM
COc1ccc2nc(NC(=O)c3ccoc3C)sc2c1	7.9µM	?	?	?	–
CCN(CCCNC(=O)c1cc2c(=O)[nH]c3ccc(C)cc3c2s1)Cc1ccccc1	13µM	11µM	?	?	?
COc1ccc(-c2nc3c4ccccc4ccn3c2Cc2cccc(Cl)c2)cc1OC	–	–	–	?	–
CCOC(=O)c1cc(-c2csc(Nc3c(C)cc(C)cc3C)n2)on1	–	?	–	–	20µM
SMILES	HepG2 tox	TGFb inhibitor	ATXN2 expr inh	ATXN viability	ALOX12 inh
CN1C[C@@H](NC(=O)c2ccccc2)C[C@H]1c1nc(-c2ccc3c(c2)OCO3)no1	·	·	·	·	–
CCn1c2ccccc2c2cc(NC(=O)COC(=O)C3CCC(=O)N3)ccc21 (stereo not given)	–	–	18µM	–	–
CC(C)CC1C(=O)N(Cc2cn(Cc3ccco3)nn2)CCS(=O)(=O)N1Cc1ccc(-c2ccc(Cl)cc2)cc1 (stereo not given)	–	?	?	?	?
COc1ccc(-n2c(=O)c(-c3ccc(Cl)cc3)nc3cnc(N(C)C)nc32)cc1	·	·	·	·	11µM
CN1CCN(c2ncc3nc(-c4ccccc4)c(=O)n(CCC#N)c3n2)CC1	·	·	·	·	–
O=Cc1ccc(O)c2ncccc12	4.5µM	4µM	3.5µM	·	·
Cc1cc(C)nc(/N=C(\N)Nc2cccc(OCc3ccccc3)c2)n1	–	?	·	?	?
CC(C)C[C@H](NC(=O)CNC(=O)c1cc(Cl)ccc1Cl)B(O)O	·	·	0.31µM	·	–
Cc1ccc(Nc2n[nH]c(=S)s2)c(C)c1	–	–	·	–	25.1µM
O=C(CNS(=O)(=O)c1ccc(N2CCCC2=O)cc1)N1CCN(CC(=O)N2CCCCC2)CC1	·	·	·	·	–
O=C(NCC(c1ccco1)S(=O)(=O)c1ccc(Cl)cc1)c1ccc(C(F)(F)F)cc1 (stereo not given)	–	16µM	·	·	–
O=C(N1CCN(Cc2ccccc2)CC1)C1(c2ccc(Cl)cc2)CCOCC1	·	·	·	·	–[6.33 µM]
CCN(CCCNC(=O)c1cc2cc3cc(OC)ccc3nc2s1)c1cccc(C)c1	–	?	–	?	–
COC(=O)c1c(N)sc(C(=O)NCCc2ccccc2)c1C	–	–	3.5µM	–	–
O=C1OCC2(CCN(Cc3ccc(Cl)cc3)C2)N1CCN1CCOCC1 (stereo not given)	·	·	·	·	–
O=C(c1cccc(Cl)c1)N1CCC2CC1c1cc(-c3ccccc3)ccc12 (stereo not given)	–	?	–	–	?
Cc1[nH]n2c(=O)cc(C(C)C)nc2c1-c1ccccc1	–	–	–	?	–
COc1cccc(-c2nnc3sc(NC(=O)C(C)C)nn23)c1	·	·	·	·	–
O=c1[nH]c2ccc(NCc3ccc(-c4cccc(Cl)c4)o3)cc2[nH]1	–	–	–	?	?
O=c1[nH]c(CN2CCCCCCC2)nc2ccsc12	·	·	·	·	–
CN(CCCNC(=O)c1cc2c(Cl)nc3ccccc3c2s1)Cc1ccccc1	16µM!	?	?	?	?
COc1ccc([N+](=O)[O-])cc1Nc1c2ccccc2nc2ccccc12	–	?	?	?	–
N#Cc1cccnc1NCCNC(=O)Nc1ccccn1	·	·	·	·	–
Cc1nc(NC2=NCN(CCCN3CCOCC3)CN2)nc2c(C)cccc12	–	16µM	?	?	·
O=C(CCc1ncc(-c2ccc(F)cc2F)o1)Nc1ccc(S(=O)(=O)N2CCCC2)cc1	·	·	·	·	–
SMILES	HepG2 tox	TGFb inhibitor	ATXN2 expr inh	ATXN viability	ALOX12 inh
CCOc1ccc(NC(=S)NCc2ccc3[nH]c(C)cc3c2)cc1	–	?	·	?	10µM
CCC(C)(C)c1ccc(OCC(O)CNCc2ccccc2)c(C(C)(C)CC)c1 (stereo not given)	·	·	·	·	44.7µM
CSc1ccc(C2CC(=O)NC3=C2C(=O)CC(C)(C)C3)cc1 (stereo not given)	·	·	·	·	–
CC1(C)CC[C@]2(C(=O)n3ccnc3)CC[C@]3(C)[C@H](C(=O)C=C4[C@@]5(C)C=C(C#N)C(=O)C(C)(C)[C@@H]5CC[C@]43C)[C@@H]2C1	–	?	3.36µM	3.77µM	?
Nc1[nH]c(C(=O)c2ccccc2)c(-c2ccc(Br)cc2)c1C(=O)c1cccs1	·	·	–	–	40µM
Cc1[nH]c2ccccc2c1/C=N/NC(N)=S	–	–	–	–	–
